# Measured values from ChEMBL document CHEMBL3988442, “University of Dundee, Small-Polar-MMV Screening Library” (2021).
# About 13,000 (27%) of roughly 48,000 compounds showed an effect of 50% or more. The list shows a part of the results.
# Test system: Wolbachia pipientis
# Assay: Anti-Wolbachia Cell-Based Screen
# Format: functional
# Set-up: scale not given: in the data most compounds retested in dose-response had high values
# Details: 5 µM
row,Structure (SMILES),Percent Effect [%]
1,Cc1ccc(C(=O)N2CCC(n3cc(CN)nn3)CC2)cc1F,8.756
2,Cn1ccc(CN2CCC(OCCc3ccccc3)CC2)cc1=O,4.919
3,Cc1noc(C)c1CSCc1csc(CS(C)(=O)=O)n1,94.77
4,CC(C)N[C@@H]1CO[C@H](CNC(=O)Nc2ccccc2)[C@H]1O,-15.53
5,O=C(Cn1cc(I)cn1)N1CCNC1=O,104.2
6,O=C(c1csc(-c2nnc[nH]2)n1)N1CCCCC1Cn1cccn1 (stereo not drawn),114.8
7,Cc1nn(CC(C)C)c(N(C)C)c1CNCc1ccc(CO)c(F)c1,108.6
8,O=C(O)C(F)(F)F.O=C(c1cnccn1)N1CCc2ncnc(-c3cccnc3)c2CC1,-7.804
9,COC(C)c1cccc(NCc2cccs2)c1 (stereo not drawn),2.749
10,Cc1nc(CN2CCc3ncnc(-c4ccsc4)c3CC2)cs1.O=C(O)C(F)(F)F,-15.15
11,CCN(CC)CCNC(=O)CCc1c(C)nn(-c2ccccc2Cl)c1C,121.6
12,CC(C)N(Cc1ccc(C#N)cc1)Cc1nnsc1Cl,-0.2197
13,O=C(CC1Cn2ncnc2NC1=O)Nc1ccc(F)c(F)c1 (stereo not drawn),110.9
14,NC(=O)c1ccc(N2CCN(Cc3c(Cl)cncc3Cl)CC2)nc1,-3.438
15,CCCc1cc(N2CCC(N[C@H]3CC[C@H](O)CC3)CC2)nc(C)n1,-4.932
16,COc1c(C2CCCN2Cc2csc(C(C)C)n2)c(C)nn1C (stereo not drawn),4.743
17,CN(C)c1nc(CNC(=O)NC2CCc3ccccc32)cs1 (stereo not drawn),14.75
18,COc1cccc(CNC(=O)CCNS(=O)(=O)c2ccc(C)cc2)c1,91.68
19,Cc1ccsc1C(=O)N1CC[C@H]2CO[C@H](CN(C)C)[C@H]2C1.O=C(O)C(F)(F)F,3.155
20,O=c1c(CN2CCOCC2)coc(O)c1CN1CCOCC1,110.9
21,COc1ccc(C2=CCN(C(=O)C3CCCN(C(C)=O)C3)CC2)cc1 (stereo not drawn),109.7
22,Cc1cnc(C)c(N2CCC(c3nnc(CN(C)C)n3C3CC3)CC2)n1,5.849
23,O=C(c1c[nH]c2ncccc12)N(Cc1ccco1)C1CCCC1,4.323
24,COc1cc(N(C)Cc2noc(CC(C)C)n2)ncn1,117.3

row,Structure (SMILES),Percent Effect [%]
1,CN1C(=O)CC(c2ccccc2)C12CCN(C(=O)c1ccc[nH]1)CC2 (stereo not drawn),-3.808
2,CC(C)(C)c1ncc2c(n1)CN(C(=O)c1ccc3[nH]cnc3c1)C2,-16.99
3,CN(C)C(=O)N1CCC2(CC1)CN(CC1CC1)CC21CCNC1=O.O=C(O)C(F)(F)F (stereo not drawn),-46.87
4,CS(=O)(=O)N1CCCCCC1C1CCN(c2ncccn2)CC1 (stereo not drawn),-4.856
5,Cc1ccc2cnn(CCC(=O)NCc3c(C)nn(C)c3C)c2c1,-12.76
6,N#CC(NC(=O)CCCOc1cccnc1)c1ccccc1Cl (stereo not drawn),111.5
7,Cc1nc(CN2C[C@@H]3CN(c4ncccn4)C[C@@H]3C2=O)cs1.O=C(O)C(F)(F)F,2.706
8,CC(C#N)NS(=O)(=O)c1ccc2c(c1)N(C)CCC2 (stereo not drawn),-3.388
9,Fc1ccc(CN2CCCC(c3nnc(-c4cnccn4)o3)C2)cc1F (stereo not drawn),-0.1636
10,O=c1c2cccc(C(F)(F)F)c2ncn1CCN1CCNCC1,-10.29
11,CN1CCOC(CNCc2nc(-c3ccccc3)cs2)C1 (stereo not drawn),5.622
12,CCCc1cc(N2CCC(NC3CCS(=O)(=O)C3)CC2)nc(C)n1 (stereo not drawn),-13.12
13,CCc1nc2n(n1)CCCC2NC(=O)Nc1ccc(F)cc1C#N (stereo not drawn),-29.22
14,CN(CCc1cn[nH]c1)C(=O)C1CC(=O)N(Cc2cccnc2)C1 (stereo not drawn),1.356
15,COCCN1CCO[C@@H]2CN(C(=O)COc3ccc(C)cc3)C[C@@H]2C1.O=C(O)C(F)(F)F,-10.88
16,O=C(Nc1cccc(CN2CCOC2=O)c1)N1CCOCC1,-4.373
17,Cc1cccc2cc(C(=O)N3CCN(S(=O)(=O)N(C)C)CC3)n(C)c12,-7.336
18,NC(=O)N1C[C@@H]2CN(C(=O)c3ccco3)C[C@@H]2C1,-28.89
19,NCc1cn(CC2CCCN(C(=O)NCCc3ccc(F)cc3)C2)nn1 (stereo not drawn),-14.7
20,Cc1ncccc1C(=O)NCc1ccccc1CN(C)Cc1ccco1,15.52
21,O=C(O)C(F)(F)F.O=C(c1ccccc1)N1CCCn2c(CN3CCCCC3)nnc2C1,-7.245
22,COCC(NC(=O)c1cn2ccsc2n1)c1ccnn1C (stereo not drawn),103.8
23,Cc1nn(-c2ccccc2)c(C)c1-c1ccnc(N2CCC(O)CC2)n1,-6.995
24,O=C(CC1CCc2ccccc21)NCCSc1cnn[nH]1 (stereo not drawn),-1.678
